In PubChem BioAssay:
For some of these results: Entries with a potency or affinity are not part of this list. Activity calls are given as the source filed them.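 How the source made its calls, unless noted: active means calcium signal cut by more than 3 SD below the full-agonist control yet still positive, in both repeats and the earlier primary screen; inactive means the rest.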

Columns and labels:
[1] = tested on: TRPC4 beta (transient receptor potential cation channel C4), mouse; assay: activators of mouse TRPC4 channel, confirmation, cell-based, Fluo4 calcium, HEK293 TRPC4beta/mu-opioid, duplicates, 10 µM (AID 2426;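 active means fluorescence ratio normalized to control raised more than 50% in primary screen plus both repeat runs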;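 on activation: percent rise of integrated ratio over buffer wells lacking compound which define 0%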); settings: Fluo4 calcium fluorescence, at 10 µM; stronger effect = higher value
[2] = tested on: transient receptor potential cation channel C4 beta (TRPC4), mouse; assay: activators of mouse TRPC4 channel, confirmation, cell-based, second round, Fluo4, HEK293 TRPC4beta/mu-opioid, 1 µM (AID 2461;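 active means primary screen active and over 50% activation in each of two duplicate runs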;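 on activation: 0% = wells without test compound as baseline of integrated fluorescence ratio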); settings: Fluo4 calcium fluorescence, at 1 µM; stronger effect = higher value
[3] = tested on: TRPC4 (transient receptor potential cation channel C4 beta), mouse; assay: positive allosteric modulators of mouse TRPC4, confirmation, cell-based, second round, Fluo-4, HEK293 TRPC4beta/mu-opioid, 1 µM (AID 2554;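 active means primary screen hit whose fluorescence ratio, in both repeats, exceeds the weak agonist control mean by 3 SD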); settings: DAMGO EC20, Fluo-4 calcium flux, at 1 µM; stronger effect = higher value
[4] = tested on: TRPC4 beta (transient receptor potential cation channel C4), mouse; assay: positive allosteric modulators of mouse TRPC4, confirmation, cell-based, Fluo-4, HEK293 TRPC4beta/mu-opioid (AID 2555;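 active means primary screen hit whose calcium fluorescence ratio, in both repeats, exceeds the weak agonist control mean by 3 SD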); settings: DAMGO EC20, Fluo-4 calcium flux, at 10 µM; stronger effect = higher value
[5] = biological target: Short transient receptor potential channel 4 (Mus musculus) (UniProt Q9QUQ5); assay: inhibitors of mouse TRPC4 channel, confirmation, cell-based, Fluo4, HEK293 TRPC4beta/mu-opioid (AID 2636); settings: DAMGO, Fluo4 calcium flux, at 10 µM; stronger effect = higher value
[6] = biological target: Short transient receptor potential channel 4 (Mus musculus) (UniProt Q9QUQ5); assay: inhibitors of mouse TRPC4 channel, confirmation, cell-based, second round, Fluo4, HEK293 TRPC4beta/mu-opioid, 1 µM (AID 2637;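 active means calcium signal ratio cut to more than 3 SD under the fully stimulated control mean yet still positive, in both repeats and the primary screen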;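 on inhibition: percent of integrated ratio relative to wells lacking test compound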); settings: Fluo4 calcium flux, DAMGO, at 1 µM; stronger effect = higher value
[7] = biological target: Short transient receptor potential channel 4 (Mus musculus) (UniProt Q9QUQ5); assay: TRPC4 positive allosteric modulators, dose response, cell-based, HEK293 TRPC4/mu-opioid, Fluo-4 calcium, EC20 DAMGO (AID 434941;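 active means earlier screen potentiator hit that boosts the TRPC4 ion channel at some dose, with a dose response; inactive means no potentiation, no dose response, or not a prior hit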;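 further: calcium entry triggered by an EC20 dose of DAMGO at the co-expressed mu-opioid receptor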)
[8] = biological target: Short transient receptor potential channel 4 (Mus musculus) (UniProt Q9QUQ5); assay: mouse TRPC4 channel inhibitors, dose response, cell-based, HEK293 TRPC4/mu-opioid, Fluo-4 calcium (AID 434942;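 active means primary screen inhibitor hit that blocks the TRPC4 channel at some tested dose, yielding a dose curve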)
[9] = biological target: Short transient receptor potential channel 6 (Mus musculus) (UniProt Q61143); assay: inhibition of mouse TRPC6 channel, confirmation, selectivity assay for TRPC4 inhibitor project, cell-based, HEK293, membrane potential dye, duplicate (AID 434948;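 active means active in primary screen and both duplicates, each dropping signal beyond three positive-control SD with fluorescence still positive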); settings: HEK293 TRPC6, membrane potential dye fluorescence, at 10 µM, stimulated with maximal-effect acetylcholine; stronger effect = higher value
[10] = biological target: Short transient receptor potential channel 6 (Mus musculus) (UniProt Q61143); assay: activation of mouse TRPC6 channel, confirmation, selectivity assay for TRPC4 activator project, cell-based, HEK293, membrane potential dye, duplicate (AID 434950;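 active means membrane potential signal rise above negative control mean plus 3 SD in both duplicates, also active in the earlier TRPC4 screen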;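 on activation: 0% = buffer only wells and 100% = acetylcholine maximal-effect wells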); settings: HEK293 TRPC6, membrane potential fluorescence, at 10 µM; stronger effect = higher value
[11] = biological target: Short transient receptor potential channel 6 (Mus musculus) (UniProt Q61143); assay: TRPC6 potentiation by TRPC4 potentiator hits, confirmation, selectivity assay for TRPC4 potentiator project, HEK293 cells, membrane potential dye, duplicate (AID 434952;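 active means compound raising the membrane signal above positive-control mean plus 3 SD in both repeats, and a primary screen hit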); settings: HEK293 TRPC6, membrane potential dye fluorescence, at 10 µM, maximal acetylcholine added after compound; stronger effect = higher value
[12] = biological target: Short transient receptor potential channel 4 (Mus musculus) (UniProt Q9QUQ5); assay: calcium flux activators in TRPC4/5HT1a cells, counter-screen for TRPC4 activator project, cell-based, second counter screen, HEK293 TRPC4/5HT1a, Fluo-4 (AID 434977;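 active means calcium signal rise above buffer-control mean plus 5 SD in both duplicates, and also a hit in the primary screen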;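 on activation: plate controls were assay buffer for no effect and maximal serotonin response for full effect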); settings: Fluo-4 calcium flux, at 10 µM; stronger effect = higher value
[13] = calcium flux inhibitors in TRPC4/5HT1a cells, confirmation, counter-screen for TRPC4 inhibitor project, cell-based, second counter screen, HEK293 TRPC4/5HT1a, Fluo-4 (AID 434978;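 active means primary screen active whose calcium signal fell more than 3 SD beyond the full-serotonin control mean in both duplicate plates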;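 on outcome: serotonin given first at submaximal then at maximal dose after compound preincubation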); settings: Fluo-4 calcium flux, at 10 µM, serotonin added to trigger calcium flux; stronger effect = higher value
[14] = tested on: TRPC4 (mouse), co-expressed with 5HT1a in HEK293; assay: calcium flux potentiators in TRPC4/5HT1a cells, confirmation, counter-screen for TRPC4 potentiator project, cell-based, second counter screen, HEK293 TRPC4/5HT1a, Fluo-4 (AID 434979;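 active means signal rise over 3 SD above mean of control wells given weak agonist, in both repeats and first screen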); settings: Fluo-4 calcium flux, at 10 µM, serotonin added at its EC20 dose; stronger effect = higher value
[15] = calcium flux activation in mu-opioid HEK293 cells, confirmation, counter-screen for TRPC4 activator project, cell-based, HEK293 mu-opioid receptor line (AID 449723;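 active means hit in primary screen, with calcium signal over 5 SD above buffer well mean in both duplicates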;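 further: counter screen cells carry the mu-opioid receptor alone and lack TRPC4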); settings: Fluo-4 calcium fluorescence, at 10 µM; stronger effect = higher value
[16] = calcium flux enhancement in mu-opioid HEK293 cells, confirmation, counter-screen for TRPC4 allosteric potentiator project, cell-based, HEK293 mu-opioid receptor line (AID 449724;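 active means calcium signal rise more than 3 SD above the low-dose agonist control mean, in both duplicate plates and the primary screen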); settings: Fluo-4 calcium flux, at 10 µM, compound added before EC20 DAMGO stimulus; stronger effect = higher value
[17] = thallium flux activation in parental CHO cells, counter-screen for KCNQ1 potentiator project (AID 493006;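 active means duplicate-averaged activation above buffer control mean plus 5 SD of those controls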;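 on activation: fluorescence ratio of max minus min over baseline after K+ and Tl+ depolarization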); settings: parental CHO-K1 cells, FluxOR thallium flux, at 10 µM; stronger effect = higher value
[18] = biological target: Potassium voltage-gated channel subfamily KQT member 1 (Homo sapiens) (UniProt P51787); assay: KCNQ1 potassium channel potentiators, confirmation, FluxOR thallium flux, CHO cells, duplicates (AID 493007;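 active means potentiation averaged over duplicate wells exceeding buffer-only control mean by more than 3 SD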;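 further: 0% = buffer-only wells and 100% = R-L3 activator control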); settings: KCNQ1 cell line, FluxOR thallium flux fluorescence, at 10 µM; stronger effect = higher value, % of reference activator effect, buffer zero
[19] = biological target: Potassium voltage-gated channel subfamily KQT member 2 (Rattus norvegicus) (UniProt O88943); assay: rat KCNQ2 channel potentiation, selectivity assay for KCNQ1 potentiator project, KCNQ2-CHO-K1 cells (AID 493009;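 active means mean duplicate potentiation above the buffer control mean plus 5 SD of buffer wells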;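 further: assay conditions were tuned for KCNQ1 rather than KCNQ2 modulators; signal is max minus min fluorescence divided by baseline after thallium stimulus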); settings: FluxOR thallium flux fluorescence, at 10 µM; stronger effect = higher value, scaled: buffer 0, activator control 100
[20] = biological target: Potassium voltage-gated channel subfamily KQT member 1 (Homo sapiens) (UniProt P51787); assay: KCNQ1 channel current potentiators, confirmation, orthogonal assay for KCNQ1 potentiator project, IonWorks patch clamp, KCNQ1-CHO cells (AID 493184;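 active means current rise at least 3 SD above the untreated control mean in each of two repeat wells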); settings: automated patch clamp current, at 10 µM; stronger effect = higher value

Short transient receptor potential channel 6 (Mus musculus), sequence (Q61143 whole entry, looked up): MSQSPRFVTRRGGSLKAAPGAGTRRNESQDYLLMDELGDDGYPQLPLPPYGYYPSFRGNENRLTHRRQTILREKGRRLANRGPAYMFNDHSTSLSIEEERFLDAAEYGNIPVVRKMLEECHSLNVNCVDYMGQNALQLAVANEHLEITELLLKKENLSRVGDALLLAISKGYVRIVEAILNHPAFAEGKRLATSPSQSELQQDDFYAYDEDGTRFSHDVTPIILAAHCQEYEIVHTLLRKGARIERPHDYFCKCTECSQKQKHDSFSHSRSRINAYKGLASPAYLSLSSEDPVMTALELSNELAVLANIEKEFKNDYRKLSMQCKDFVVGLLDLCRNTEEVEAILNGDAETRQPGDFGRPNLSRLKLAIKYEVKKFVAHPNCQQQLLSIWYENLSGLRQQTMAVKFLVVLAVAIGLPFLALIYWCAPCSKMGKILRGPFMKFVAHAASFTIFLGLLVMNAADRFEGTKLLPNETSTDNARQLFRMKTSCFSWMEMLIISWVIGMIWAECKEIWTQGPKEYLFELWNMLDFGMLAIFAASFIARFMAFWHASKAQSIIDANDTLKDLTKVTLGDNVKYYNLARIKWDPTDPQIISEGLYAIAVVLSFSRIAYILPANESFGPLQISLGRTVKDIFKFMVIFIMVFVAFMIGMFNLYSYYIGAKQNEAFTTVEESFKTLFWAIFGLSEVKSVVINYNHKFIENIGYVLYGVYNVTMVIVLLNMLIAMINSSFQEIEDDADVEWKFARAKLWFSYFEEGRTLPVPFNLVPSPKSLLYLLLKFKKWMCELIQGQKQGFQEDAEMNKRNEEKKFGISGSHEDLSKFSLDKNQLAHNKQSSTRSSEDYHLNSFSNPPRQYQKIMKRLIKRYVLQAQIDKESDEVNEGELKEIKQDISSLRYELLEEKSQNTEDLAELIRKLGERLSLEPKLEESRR
Short transient receptor potential channel 4 (Mus musculus), sequence (Q9QUQ5 whole entry, looked up): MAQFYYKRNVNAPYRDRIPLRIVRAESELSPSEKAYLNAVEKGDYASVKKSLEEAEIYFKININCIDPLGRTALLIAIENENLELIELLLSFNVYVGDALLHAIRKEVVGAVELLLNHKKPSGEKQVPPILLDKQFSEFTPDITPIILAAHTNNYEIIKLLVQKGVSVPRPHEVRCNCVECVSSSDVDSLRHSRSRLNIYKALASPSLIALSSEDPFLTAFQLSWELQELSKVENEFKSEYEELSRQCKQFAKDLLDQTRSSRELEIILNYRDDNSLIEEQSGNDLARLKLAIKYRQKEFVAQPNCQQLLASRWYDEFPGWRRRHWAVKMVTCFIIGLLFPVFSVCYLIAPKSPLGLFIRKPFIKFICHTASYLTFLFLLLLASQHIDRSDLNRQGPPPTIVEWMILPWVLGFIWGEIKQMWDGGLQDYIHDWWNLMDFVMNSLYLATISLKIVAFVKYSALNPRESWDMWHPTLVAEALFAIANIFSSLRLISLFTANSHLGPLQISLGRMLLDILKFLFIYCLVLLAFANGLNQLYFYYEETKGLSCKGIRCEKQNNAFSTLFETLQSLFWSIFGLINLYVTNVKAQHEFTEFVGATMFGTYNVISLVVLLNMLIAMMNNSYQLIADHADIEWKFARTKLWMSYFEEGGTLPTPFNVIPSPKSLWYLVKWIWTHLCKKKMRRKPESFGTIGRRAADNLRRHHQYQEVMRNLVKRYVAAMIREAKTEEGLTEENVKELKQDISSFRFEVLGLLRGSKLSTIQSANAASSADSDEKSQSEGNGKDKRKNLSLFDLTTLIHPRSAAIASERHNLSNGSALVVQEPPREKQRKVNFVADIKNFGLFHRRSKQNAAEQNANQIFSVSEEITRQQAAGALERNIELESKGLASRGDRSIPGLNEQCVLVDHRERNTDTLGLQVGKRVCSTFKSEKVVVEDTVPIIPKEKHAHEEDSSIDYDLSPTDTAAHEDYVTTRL
Potassium voltage-gated channel subfamily KQT member 1 (Homo sapiens), sequence (P51787 whole entry, looked up): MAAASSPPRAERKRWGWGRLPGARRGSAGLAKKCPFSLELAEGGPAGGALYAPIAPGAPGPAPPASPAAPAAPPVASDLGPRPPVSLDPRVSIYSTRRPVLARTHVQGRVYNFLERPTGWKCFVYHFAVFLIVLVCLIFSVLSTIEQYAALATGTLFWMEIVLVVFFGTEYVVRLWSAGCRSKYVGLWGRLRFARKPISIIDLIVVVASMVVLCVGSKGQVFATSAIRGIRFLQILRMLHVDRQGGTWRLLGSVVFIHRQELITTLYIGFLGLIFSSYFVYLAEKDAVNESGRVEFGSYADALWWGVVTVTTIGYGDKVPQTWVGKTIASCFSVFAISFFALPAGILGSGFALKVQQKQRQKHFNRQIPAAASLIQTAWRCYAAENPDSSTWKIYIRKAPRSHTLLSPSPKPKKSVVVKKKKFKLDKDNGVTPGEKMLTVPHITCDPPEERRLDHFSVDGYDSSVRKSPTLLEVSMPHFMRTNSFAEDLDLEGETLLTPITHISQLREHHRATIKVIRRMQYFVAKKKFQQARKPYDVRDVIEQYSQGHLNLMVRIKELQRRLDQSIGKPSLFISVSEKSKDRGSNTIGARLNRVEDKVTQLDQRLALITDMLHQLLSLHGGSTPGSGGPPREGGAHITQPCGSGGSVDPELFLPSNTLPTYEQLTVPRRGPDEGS
Potassium voltage-gated channel subfamily KQT member 2 (Rattus norvegicus), sequence (O88943 whole entry, looked up): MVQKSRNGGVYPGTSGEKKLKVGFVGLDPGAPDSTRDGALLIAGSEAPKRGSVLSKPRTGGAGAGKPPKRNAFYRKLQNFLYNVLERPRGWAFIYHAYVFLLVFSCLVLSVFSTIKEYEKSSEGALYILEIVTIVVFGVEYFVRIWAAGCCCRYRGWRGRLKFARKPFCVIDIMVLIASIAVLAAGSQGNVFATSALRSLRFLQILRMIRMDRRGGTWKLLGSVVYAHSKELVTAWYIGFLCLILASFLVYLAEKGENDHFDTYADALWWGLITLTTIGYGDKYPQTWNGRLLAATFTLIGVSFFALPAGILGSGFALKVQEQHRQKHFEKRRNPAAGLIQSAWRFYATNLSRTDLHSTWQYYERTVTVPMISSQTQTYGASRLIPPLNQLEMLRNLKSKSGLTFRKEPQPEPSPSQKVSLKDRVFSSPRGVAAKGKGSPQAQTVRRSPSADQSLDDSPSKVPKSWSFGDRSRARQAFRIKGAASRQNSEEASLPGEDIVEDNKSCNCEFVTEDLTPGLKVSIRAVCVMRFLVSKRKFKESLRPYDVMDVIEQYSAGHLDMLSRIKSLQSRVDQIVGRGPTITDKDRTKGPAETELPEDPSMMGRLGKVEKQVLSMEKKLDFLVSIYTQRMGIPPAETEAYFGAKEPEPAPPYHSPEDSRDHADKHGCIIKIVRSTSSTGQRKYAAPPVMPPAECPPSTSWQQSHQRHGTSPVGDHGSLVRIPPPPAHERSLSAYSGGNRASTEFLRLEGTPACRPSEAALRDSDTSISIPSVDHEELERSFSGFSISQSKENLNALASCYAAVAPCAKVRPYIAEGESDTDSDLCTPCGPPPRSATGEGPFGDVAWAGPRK

CC[C@@H](C(=O)[C@@H](C)[C@@H](O)[C@H](C)CCc1ccc(C)c(O)c1C(=O)O)[C@H]1O[C@](CC)([C@H]2CC[C@](O)(CC)[C@H](C)O2)C[C@@H]1C
active: activation [1] 472% | activation [10] 58.5% | activation [12] 177% | activation [15] 82.7% | activation [17] 558% | potentiation [18] 149% | potentiation [19] 502%
inactive: outcome [2] | outcome [3] | outcome [4] | outcome [5] | outcome [6] | outcome [7] | outcome [8] | outcome [9] | outcome [11] | outcome [13] | outcome [14] | outcome [16] | outcome [20]

Cc1onc(-c2ccccc2)c1C(=O)NNC(=S)NC(=O)/C=C/c1ccccc1
active: inhibition [5] 77% | activation [10] 32.5% | activation [12] 39.7% | inhibition [13] 19.2% | activation [15] 14.8%
inactive: outcome [1] | outcome [2] | outcome [3] | outcome [4] | outcome [6] | outcome [7] | outcome [9] | outcome [11] | outcome [14] | outcome [16]

CCc1ccc(C(CNc2nc(C(F)(F)F)nc3ccccc23)N(C)C)cc1 (stereo not given)
inactive: outcome [1] | outcome [2] | outcome [3] | outcome [4] | outcome [5] | outcome [6] | outcome [7] | outcome [9] | outcome [10] | outcome [11] | outcome [12] | outcome [13] | outcome [14] | outcome [15] | outcome [16]

CC(NCc1cc(Br)ccc1OCC(=O)NCc1ccccc1)c1ccccc1 (stereo not given)
active: inhibition [5] 100% | activation [10] 55% | inhibition [13] 35.1%
inactive: outcome [1] | outcome [2] | outcome [3] | outcome [4] | outcome [6] | outcome [7] | outcome [9] | outcome [11] | outcome [12] | outcome [14] | outcome [15] | outcome [16]

CN1C2C=C(N(CCc3c[nH]c4ccccc34)C(=O)c3ccc(Cl)cc3)CC1CC2 (stereo not given)
active: activation [1] 130% | inhibition [6] 80%
inactive: outcome [2] | outcome [3] | outcome [4] | outcome [5] | outcome [7] | outcome [9] | outcome [10] | outcome [11] | outcome [12] | outcome [13] | outcome [14] | outcome [15] | outcome [16]

CN(C)C(CNC(=O)Cc1cccc(C(F)(F)F)c1)c1ccccc1 (stereo not given)
inactive: outcome [3] | outcome [4] | outcome [5] | outcome [6] | outcome [7] | outcome [9] | outcome [11] | outcome [12] | outcome [13] | outcome [14] | outcome [15] | outcome [16]
active: activation [1] 129% | activation [2] 142% | activation [10] 31%

Cc1ccc(OCC(=O)NNC(=S)NC(=O)C(C)(C)C)c(Br)c1
active: activation [1] 120% | activation [10] 24% | activation [12] 90.9% | activation [15] 19.6% | potentiation [18] 73% | potentiation [19] 158%
inactive: outcome [2] | outcome [3] | outcome [4] | outcome [5] | outcome [6] | outcome [7] | outcome [8] | outcome [9] | outcome [11] | outcome [13] | outcome [14] | outcome [16] | outcome [17] | outcome [20]
